Source: the supplement of paper PMC5662767
Structures can show the parent of a compound that is named as a salt.

Test system: Drosophila S2 cl14 SmoIP sensor cells
Assay: normalized SmoIP GFP fluorescence (untreated unstimulated = 0%, untreated Hh-stimulated = 100%); higher = more Smo activation sensor fluorescence
Settings: compound concentration: 2 uM, 24 h
[1] = stimulation: Hh conditioned medium (+Hh)
[2] = stimulation: mock conditioned medium (-Hh)
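Note: flow cytometry read-out as median GFP intensity of gated cells, compounds added 30 min before Hh-conditioned or mock medium, mock-treated cells serving as unstimulated baseline.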

| SMILES | normalized SmoIP GFP fluorescence [1] | normalized SmoIP GFP fluorescence [2] |
| --- | --- | --- |
| Cc1ccc(NC(=O)C2(c3ccc4c(c3)OC(F)(F)O4)CC2)nc1-c1cccc(C(=O)O)c1 | 80% | – |
| COc1ccc2[nH]c([S+]([O-])Cc3ncc(C)c(OC)c3C)nc2c1 (stereo not given) [Omeprazole] | 97% | – |
| COc1ccc2cc(CCC(C)=O)ccc2c1 [nabumetone] | 103% | -2.2% |
| CC(C)N(CCCNC(=O)Nc1ccc(C(C)(C)C)cc1)C[C@H]1O[C@@H](n2cc(Br)c3c(N)ncnc32)[C@H](O)[C@@H]1O | 140% | 0.986% |
| CN(C)Cc1cccc(N/C(=C2\C(=O)Nc3cc(C(N)=O)ccc32)c2ccccc2)c1 | 103% | -1.88% |
| Cc1cc(Nc2cc(CN3CCOCC3)c3nc(C)c(Cc4ccc(Cl)cc4F)n3n2)n[nH]1 | 109% | -5.53% |
| Cc1ccc2c(c1)C(=O)C1(O)CCN(c3ccccc3)C1=N2 (stereo not given) [blebbistatin] | 105% | -0.378% |
| Cn1cc(-c2ccc3ncc(Cc4ccc5ncccc5c4)n3n2)cn1 | 123% | -6.97% |
| N[C@@H](CC(=O)N1CCn2c(nnc2C(F)(F)F)C1)Cc1cc(F)c(F)cc1F [Sitagliptin] | 103% | -1.74% |
| Cc1ccccc1C(OCCN(C)C)c1ccccc1 (stereo not given) [orphenadrine-citrate-norflex] | 142% | -11.7% |
| O=C1C(=O)N(Cc2ccc(Cl)c(Cl)c2)c2ccccc21 [apoptosis-activator-2] | 103% | -2.82% |
| CCN(CC)CCCCNc1ncc2cc(-c3cc(OC)cc(OC)c3)c(NC(=O)NC(C)(C)C)nc2n1 | 123% | 8.79% |
| O=C(Nc1cccnc1)N1CCC(Cc2cccc(Oc3ccc(C(F)(F)F)cn3)c2)CC1 | 116% | -0.297% |
| Oc1c2ccccc2c2c3c(cccc13)N=N2 | 121% | 66% |
| C[C@]12CCC(=O)C=C1[C@@H]1C[C@@H]1[C@H]1[C@@H]3[C@@H]4C[C@@H]4[C@@]4(CCC(=O)O4)[C@@]3(C)CC[C@@H]12 [Drospirenone] | 110% | 1.03% |
| C/C(=N\NC(=S)N1CCC1)c1ccccn1 | 207% | 30.1% |
| CN1CCC[C@@H]1CCO[C@](C)(c1ccccc1)c1ccc(Cl)cc1 [Clemastine-Fumarate] | 104% | 10.7% |
| Oc1ccc(/C=C/c2cc(O)cc(O)c2)cc1 [Resveratrol] | 104% | -4.25% |

| SMILES | normalized SmoIP GFP fluorescence [1] | normalized SmoIP GFP fluorescence [2] |
| --- | --- | --- |
| O=C1[C@H](Cc2ccc(O)cc2)N2C(=O)CCN(C(=O)NCc3ccccc3)[C@H]2CN1Cc1cccc2ccccc12 | 125% | -2.82% |
| CC(C)n1c(/C=C/[C@@H](O)C[C@@H](O)CC(=O)O)c(-c2ccc(F)cc2)c2ccccc21 [Fluvastatin-Sodium(Lescol] | 78.2% | -7.6% |
| CCCCc1nc2cc(/C=C/C(=O)NO)ccc2n1CCN(CC)CC | 208% | 34.2% |
| CCCS(=O)(=O)Nc1ccc(F)c(C(=O)c2c[nH]c3ncc(Cl)cc23)c1F | 108% | -0.0496% |
| O=c1n(CCCN2CCN(c3cccc(Cl)c3)CC2)nc2ccccn12 [trazodone-hydrochloride-desyrel] | 172% | -8.23% |
| COc1ccc(C2CNC(=O)C2)cc1OC1CCCC1 (stereo not given) [Rolipram] | 92.5% | -1.88% |
| Fc1ccc(C(c2ccc(F)cc2)N2CCN(C/C=C/c3ccccc3)CC2)cc1 [flunarizine-dihydrochloride] | 134% | 6.74% |
| COc1cc(N2CCC(N)CC2)ccc1Nc1ncc(Cl)c(-c2c[nH]c3ccccc23)n1 | 113% | -2.48% |
| CCCc1cc(C)[nH]c(=O)c1CNC(=O)c1cc(-c2ccc(N3CCN(C(C)C)CC3)nc2)cc2c1cnn2C(C)C | 116% | 5.7% |
| Cc1cn(-c2cc(NC(=O)c3ccc(C)c(Nc4nccc(-c5cccnc5)n4)c3)cc(C(F)(F)F)c2)cn1 [Nilotinib] | 104% | -4.47% |
| C[C@@H](NCCc1ccc(O)cc1)[C@@H](O)c1ccc(O)cc1 [Ritodrine-hydrochloride-Yutopar] | 144% | -5.98% |
| NC(N)=N/N=C/c1c(Cl)cccc1Cl [guanabenz-wy-8678-acetate] | 112% | -4.7% |
| C[C@@H]1CCN(C(=O)CC#N)C[C@@H]1N(C)c1ncnc2[nH]ccc12 | 105% | -0.889% |
| O=C(NNc1ccccc1)c1ccncc1 | 105% | -2.71% |
| O=C(O)C(Cc1ccccc1[N+](=O)[O-])=NNc1nc(-c2ccc(Cl)c(Cl)c2)cs1 (mixture of isomers) | 127% | 46.7% |
| Cc1cc(F)c(Nc2ncnc3cc(OCc4ccccc4)ccc23)cc1O | 104% | -3.39% |
| CCCC(C)NC(=O)c1ccc(Cl)c(Cl)c1 (stereo not given) | 95.2% | -4.7% |
| CC(=O)OCC(=O)NCCCOc1cccc(CN2CCCCC2)c1 [roxatidine-acetate-hcl] | 142% | -6.97% |
